Among the data in PubChem BioAssay are z-score and composite z-score values, retold here.

Calls of active or inactive are those of the source. Unless noted, how the calls were made is not given here.

Assay [1] in a line: HepG2 liver cancer cell viability effects, profiling panel, resazurin fluorescence, 24 h, PK04 Diversity Set (AID 1172). Further: test concentration not given here. As to conditions: higher = more signal.
A short description of assay [2]: basal S. cerevisiae growth modulation, no modifier, primary screen, OD600, strain BY4716, 24 h, basal condition (AID 1173). Particulars: OD600, 24 h, higher = more signal, called active from +8 up or from −8 down.
Assay [3] in a line: MM1S myeloma cell viability, profiling panel, resazurin fluorescence, basal, 24 h, PK04 Diversity Set (AID 1174). Further: test concentration not given here. As to conditions: higher = more signal, called active from +8 up or from −8 down. A general note: Alamar Blue is a resazurin reagent that responds to reducing activity.
Assay [4] has as its target Dihydroorotate dehydrogenase (quinone), mitochondrial (Plasmodium falciparum (isolate 3D7)) (UniProt Q08210). Kind of assay: PfDHODH enzyme inhibitors, primary screen, biochemical, C-terminal His tag, absorbance 600 nm (AID 1175).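 Further: recombinant parasite enzyme with a five histidine tag at its C terminus; test concentration not given here.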 Particulars: DCIP absorbance 600 nm, higher = more signal, called active from +8 up or from −8 down.
Assay [5] is described as follows: P. aeruginosa biofilm formation inhibitors, primary screen, strain PAO1, LB-PBS medium, absorbance 600 nm (AID 1176). Further: test concentration not given here. As to conditions: P. aeruginosa PAO1 growth/biofilm, A600, 12 h; higher = more signal.
Assay [6] in a line: S. cerevisiae RM11-1a growth modifiers, primary screen, strain RM11-1a, OD600, basal, 24 h (AID 1177).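 Further: cultures grown under basal conditions with no added stressor; test concentration not given here.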 Particulars: OD600, 24 h, higher = more signal, called active from +8 up or from −8 down.
A short description of assay [7]: E. coli acrAB mutant growth effects, primary screen, E. coli filamentation inducers, strain DRC39, OD650, 24 h (AID 1178).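 Further: growth measured as culture turbidity by optical density at 650 nm; test concentration not given here.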 Particulars: higher = more signal, called active from +8 up or from −8 down.
The nature of assay [8]: E. coli acrAB mutant growth effects, primary screen, E. coli filamentation inducers, strain DRC39, OD650, 48 h (AID 1179).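 Further: screen aims at cell division blockers that make cells filament.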 As to conditions: E. coli DRC39 delta-acrAB growth, higher = more signal, called active from +8 up or from −8 down.
The nature of assay [9]: RPMI8226 myeloma cell viability, profiling panel, resazurin fluorescence, basal, 24 h, PK04 Diversity Set (AID 1180).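 Further: RPMI8826 multiple myeloma cell line at 5000 cells per well; test concentration not given here.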 Particulars: higher = more signal.
For assay [10], the target named is E3 ubiquitin-protein ligase XIAP (Homo sapiens) (UniProt P98170). Put plainly: XIAP binders, primary screen, biophysical, small-molecule microarray, fluorescence 635 nm (AID 1181).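 Further: score merges 667 nm emission and signal to noise over triplicate slides.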 As to conditions: small-molecule microarray binding, higher = more signal.
E3 ubiquitin-protein ligase XIAP (Homo sapiens), sequence (P98170 whole entry, looked up): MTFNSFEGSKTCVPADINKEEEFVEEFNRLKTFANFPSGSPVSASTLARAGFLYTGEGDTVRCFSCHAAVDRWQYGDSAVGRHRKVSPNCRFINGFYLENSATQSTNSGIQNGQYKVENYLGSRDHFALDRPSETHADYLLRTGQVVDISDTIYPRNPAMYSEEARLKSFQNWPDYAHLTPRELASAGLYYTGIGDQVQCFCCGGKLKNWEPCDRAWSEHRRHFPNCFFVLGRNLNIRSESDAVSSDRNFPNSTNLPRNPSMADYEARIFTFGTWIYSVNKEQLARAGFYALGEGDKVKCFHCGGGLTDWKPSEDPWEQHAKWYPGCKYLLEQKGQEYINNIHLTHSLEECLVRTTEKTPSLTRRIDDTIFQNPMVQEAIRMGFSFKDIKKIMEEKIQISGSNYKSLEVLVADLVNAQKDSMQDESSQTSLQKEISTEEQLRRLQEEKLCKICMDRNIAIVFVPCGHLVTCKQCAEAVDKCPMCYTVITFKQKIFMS

Dihydroorotate dehydrogenase (quinone), mitochondrial (Plasmodium falciparum (isolate 3D7)), sequence (Q08210 whole entry, looked up): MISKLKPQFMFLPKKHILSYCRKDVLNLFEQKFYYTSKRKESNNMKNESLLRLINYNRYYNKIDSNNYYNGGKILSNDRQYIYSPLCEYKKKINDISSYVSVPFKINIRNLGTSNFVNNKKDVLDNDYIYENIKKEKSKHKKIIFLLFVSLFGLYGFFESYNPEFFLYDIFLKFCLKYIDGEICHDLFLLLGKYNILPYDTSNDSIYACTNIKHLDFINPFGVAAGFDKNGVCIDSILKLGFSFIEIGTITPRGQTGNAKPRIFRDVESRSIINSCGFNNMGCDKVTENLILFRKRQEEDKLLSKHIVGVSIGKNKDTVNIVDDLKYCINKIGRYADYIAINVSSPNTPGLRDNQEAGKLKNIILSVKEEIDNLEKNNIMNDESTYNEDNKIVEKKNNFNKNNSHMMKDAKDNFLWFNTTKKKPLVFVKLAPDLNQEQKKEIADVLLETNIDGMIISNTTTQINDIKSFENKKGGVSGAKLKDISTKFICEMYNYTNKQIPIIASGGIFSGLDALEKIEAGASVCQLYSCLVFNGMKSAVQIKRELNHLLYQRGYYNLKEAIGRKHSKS

`C=CCNC(=O)[C@H]1[C@@H]2C(=O)O[C@@H](c3ccccc3)[C@@H](c3ccccc3)N2[C@@H](c2ccc(O)cc2)[C@]12C(=O)N(C(=O)OCCOC)c1ccc(C#CC3=CCCCC3)cc12`: the z-score in assay [1] was 0.467; in [2], 0.107 (inactive); in assay [3], -0.61 (inactive); in assay [5] it was 0.858 (inactive); in assay [6], 1.01 (inactive); in assay [7], -0.925 (inactive). Further, the z-score in [8] is -0.723 (inactive); in assay [9], -0.205. Besides, the figures for the composite z-score in assay [4] and in assay [10] were -0.629 (inactive) and 0.22, respectively.

For `O=C1[C@H]2[C@H]3[C@H](O)[C@H](O)CC(=NO[C@@H]4O[C@H](CO)[C@@H](O)[C@H](O)[C@H]4O)[C@@H]3CC[C@H]2C(=O)N1Cc1ccccc1`, the z-score in [1] is 1.04; in assay [2], -0.391 (inactive); in [3] it was 0.0897 (inactive); in assay [5], 0.565 (inactive); in assay [6], -0.497 (inactive); in assay [7], 0.405 (inactive). Moreover, the z-score in assay [8] was 1.21 (inactive); in assay [9], -0.145. Further, the composite z-score in [4] was 0.261 (inactive); in assay [10], 0.0689.

In the case of `C=CC[C@@H]1C=C[C@H](ON=Cc2ccc(C(=O)N3[C@H](c4ccc(C)cc4)[C@@H](C)CC[C@H]3C(=O)OC)cc2)[C@@H](CO)O1`, the z-score was 0.456 in assay [1]; -0.0957 (inactive) in [2]; -0.435 (inactive) in assay [3]; 0.547 (inactive) in assay [5]; 0.674 (inactive) in [6]; 0.442 (inactive) in assay [7]. The z-score in assay [8] is 0.226 (inactive); in [9], 0.0719. The results for the composite z-score in assay [4] and in assay [10] were 0.16 (inactive) and -0.16, respectively.

Consider `C#CCCCON=C1C[C@@H](O)[C@@H](O)[C@@H]2[C@@H]3C(=O)N(CCC(=O)OCC)C(=O)[C@@H]3CC[C@@H]12`, for which the z-score is -0.0517 in assay [1]; -0.395 (inactive) in assay [2]; -1.01 (inactive) in assay [3]; -0.0485 (inactive) in [5]; -0.538 (inactive) in assay [6]; 0.122 (inactive) in assay [7]. The z-score is 0.529 (inactive) in assay [8] and -0.739 in assay [9]. Moreover, the composite z-score was 0.175 (inactive) in [4] and -0.212 in assay [10].

Regarding `COc1ccc(O[C@H]2C=C[C@@H](c3ccccc3)O[C@@H]2COC(=O)N2CCCCC2)cc1`, the z-score in assay [1] is 0.54; in [2], 0.666 (inactive); in assay [3], 0.0872 (inactive); in assay [5] it was -0.139 (inactive); in assay [6], -0.499 (inactive); in assay [7], 0.396 (inactive). In addition, the results for the z-score in assay [8] and in [9] were 0.349 (inactive) and 0.883, respectively. The results for the composite z-score in assay [4] and in assay [10] were 0.0964 (inactive) and -0.234, respectively.

As to `COC(=O)C1=CCC(c2cccc(Cl)c2)O1` (stereo not given), the z-score in [1] was -0.0749; in assay [2], -3.58 (inactive); in [3], -0.232 (inactive); in [5], 0.216 (inactive); in assay [6] it was -0.695 (inactive); in assay [7], -0.0684 (inactive). Moreover, the figures for the z-score in assay [8] and in assay [9] were -0.0113 (inactive) and -0.646, respectively. In addition, the figures for the composite z-score in assay [4] and in assay [10] were -0.861 (inactive) and -0.0962, respectively.

Consider `C[C@@H]1C=CCC(=O)OC[C@H](C)C(=O)N2CCC[C@H]2C(=O)OC1`, for which the z-score in assay [1] is 0.613; in [2] it was 0.516 (inactive); in assay [3] it was -0.0084 (inactive); in assay [5], -0.549 (inactive); in assay [6], 0.21 (inactive); in [7] it was 0.686 (inactive). Further, the z-score in [8] was 0.528 (inactive); in [9], 0.575. Further, the composite z-score in assay [4] was -0.697 (inactive); in assay [10] it was -0.0416.

Regarding `O=C1[C@H]2[C@H]3[C@H](O)[C@H](O)CC(=NOCc4ccccc4)[C@H]3CC[C@H]2C(=O)N1c1ccc(F)cc1F`, the z-score in assay [1] was 1.15; in assay [2] it was -1.51 (inactive); in assay [3], -0.254 (inactive); in assay [5] it was 0.328 (inactive); in assay [6], -0.645 (inactive); in assay [7] it was 0.586 (inactive). The values for the z-score in [8] and in [9] were 0.535 (inactive) and 1.28, respectively. The composite z-score in assay [4] was -0.738 (inactive); in [10] it was 0.104.

Take `CC(C)=CCCC(C)=CCON=C1[C@H]2CCn3c(=O)n(C)c(=O)n3[C@H]2[C@H](O)[C@@H]2O[C@H]12`: the z-score was -0.653 in [1]; -0.777 (inactive) in [2]; -2.63 (inactive) in [3]; -0.543 (inactive) in [5]; 0.199 (inactive) in [6]; 0.119 (inactive) in [7]. Moreover, the results for the z-score in assay [8] and in [9] were 0.214 (inactive) and -0.88, respectively. Besides, the composite z-score in assay [4] was -0.251 (inactive); in assay [10], 0.153.

As for `CC(=O)OC[C@H]1O[C@@H](ON=C(C)CCN2CCc3nc(-c4ccccc4)c(-c4ccccc4)cc3C2)[C@H](OC(C)=O)[C@@H](OC(C)=O)[C@@H]1OC(C)=O`, the z-score in assay [1] is -0.182; in [2], -0.909 (inactive); in assay [3] it was -0.653 (inactive); in [5], 0.0039 (inactive); in assay [6] it was -0.127 (inactive); in assay [7], -1.11 (inactive). Besides, the z-score in [8] was -2.14 (inactive); in assay [9], -0.323. For the same compound, the composite z-score was -0.24 (inactive) in assay [4] and 0.0819 in [10].

With `CCOC(=O)CCN1C(=O)[C@H]2[C@H]3[C@H](O)[C@H](O)CC(=NOCc4ccccc4)[C@@H]3CC[C@H]2C1=O`, the z-score in [1] was -0.0233; in [2] it was -0.949 (inactive); in assay [3], -0.406 (inactive); in [5], 0.683 (inactive); in [6] it was -0.172 (inactive); in assay [7], -0.852 (inactive). Besides, the z-score in assay [8] was -0.599 (inactive); in [9], -0.103. In addition, the results for the composite z-score in assay [4] and in assay [10] were 0.404 (inactive) and 0.0455, respectively.

Consider `CCOC(=O)NN=C1C[C@@H](O)[C@@H](O)[C@@H]2[C@@H]3C(=O)N(C4CCCCC4)C(=O)[C@@H]3CC[C@@H]12`, for which the z-score is -0.252 in assay [1]; 0.126 (inactive) in [2]; -0.292 (inactive) in [3]; 0.283 (inactive) in [5]; -0.845 (inactive) in assay [6]; -0.959 (inactive) in assay [7]. For the same compound, the z-score in [8] was -0.499 (inactive); in [9], -0.145. For the same compound, the composite z-score in assay [4] is -1.71 (inactive); in assay [10] it was -0.102.

As for `O=C1[C@H]2[C@H]3[C@H](O)[C@H](O)CC(=NO[C@@H]4O[C@H](CO)[C@@H](O)[C@H](O)[C@H]4O)[C@@H]3CC[C@H]2C(=O)N1Cc1ccc2c(c1)OCO2`, the z-score in assay [1] was -0.191; in assay [2] it was -0.387 (inactive); in assay [3], 0.0622 (inactive); in assay [5], -0.389 (inactive); in [6], -0.558 (inactive); in [7], -0.494 (inactive). The results for the z-score in [8] and in assay [9] were -0.136 (inactive) and 0.36, respectively. The composite z-score was 0.0922 (inactive) in [4] and -0.0552 in assay [10].
